# Results reported in the supplement of paper PMC12494721.
# Counter-ions that a name gives are not always drawn. Values without a mark were called inactive.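 Rule for the calls: for the amine columns active = adjusted P below 0.05 in both replicates with a change the same way and a mean fold change under 0.8 or over 1.25; inactive = the rest.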
# Test system: Clostridium sporogenes DSM 1664
# Experiment: fold change of Tryptamine concentration vs plate DMSO controls (fold change (ratio)); higher = more amine produced, active = hit call of the paper (significant change in both replicates, either direction)
# Settings: incubation time: 27 h, anaerobic, 37 °C
# How it was run: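 Amine values are fold changes relative to DMSO-only wells on the same plate. They derive from 27 h, 37 °C anaerobic mGAM cultures of four gut bacterial strains in 80 µL wells, dosed at 20 µM final, or 50 µM final for sweeteners. Extraction of the whole culture, LC–triple-quadrupole MS in dynamic MRM mode, external calibration curves and within-batch drift correction were used, with 2 biological replicates averaged.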
row,Compound,fold change of Tryptamine concentration
1,CN1CCC(=C2c3ccccc3CCc3cccnc32)CC1 [Azatadine maleate] (20 µM),1.14
2,CC(=O)OC[C@H]1O[C@@H]([S-])[C@H](OC(C)=O)[C@@H](OC(C)=O)[C@@H]1OC(C)=O.CCP(CC)CC.[Au+] [Auranofin] (20 µM),0.49 (active)
3,C=CCOC(Cn1ccnc1)c1ccc(Cl)cc1Cl (centres undefined) (20 µM),1.08
4,CC[C@H](C)C(=O)O[C@H]1CCC=C2C=C[C@H](C)[C@H](CC[C@@H]3C[C@@H](O)CC(=O)O3)[C@H]21 [Mevastatin] (20 µM),0.988
5,NS(=O)(=O)c1cc2c(cc1Cl)NC(Cc1ccccc1)NS2(=O)=O (centres undefined) [Benzylhydrochlorothiazide] (20 µM),1.05
6,O=c1[nH]c(=O)n(C2CCCO2)cc1F (centres undefined) [Tegafur] (20 µM),1.01
7,Cc1nn(C)c(Oc2ccccc2)c1/C=N/OCc1ccc(C(=O)OC(C)(C)C)cc1 (20 µM),0.918
8,CS(=O)(=O)OCCCCOS(C)(=O)=O [Busulfan] (20 µM),1.04
9,CCSc1ccc2c(c1)N(CCCN1CCN(C)CC1)c1ccccc1S2 [Thiethylperazine maleate] (20 µM),0.971
10,Cc1ncc([N+](=O)[O-])n1C [Dimetridazole] (20 µM),0.0153 (active)
11,CC[C@@H]1C(=O)OC[C@@H]1Cc1cncn1C [Pilocarpine nitrate] (20 µM),0.955
12,Clc1ccc(C(Cn2ccnc2)OCc2ccsc2Cl)c(Cl)c1 (centres undefined) [Tioconazole] (20 µM),0.957
13,c1coc(CNc2ncnc3[nH]cnc23)c1 [Kinetin] (20 µM),0.976
14,CC1(C)O[C@@H]2C[C@H]3[C@@H]4CCC5=CC(=O)CC[C@]5(C)[C@@]4(F)[C@@H](O)C[C@]3(C)[C@]2(C(=O)CCl)O1 [Halcinonide] (20 µM),0.989
15,CC(=O)N[C@@H](CC(C)C)C(=O)O [N-Acetyl-L-leucine] (20 µM),0.964
16,COc1cccc(CCc2ccccc2OCC(CN(C)C)OC(=O)CCC(=O)O)c1 (centres undefined) [Sarpogrelate hydrochloride] (20 µM),0.989
17,CN1CCC(=C2c3ccccc3CCc3sccc32)CC1 [Pizotifen malate] (20 µM),1.01
18,Oc1ccc2ccccc2c1N=Nc1ccccc1 [Sudan I (1-phenylazo-2-hydroxynaphthalene)] (20 µM),0.919
19,CC(C)(C)c1ccc(C(=O)CCCN2CCC(OC(c3ccccc3)c3ccccc3)CC2)cc1 [Ebastine] (20 µM),0.991
20,O=c1oc2cc(O)ccc2s1 [Tioxolone] (20 µM),1.05

row,Compound,fold change of Tryptamine concentration
1,CCCOc1ccc(C(=O)OCCN(CC)CC)cc1N [Proparacaine hydrochloride] (20 µM),1.09
2,CC(C)NC[C@H](O)COc1cccc2ccccc12 [(S)-(-)-Propranolol hydrochloride] (20 µM),1.02
3,COc1cc(C(=O)NCc2ccc(OCCN(C)C)cc2)cc(OC)c1OC [Trimethobenzamide hydrochloride] (20 µM),1.12
4,N[C@@H](Cc1cc(I)c(Oc2cc(I)c(O)c(I)c2)c(I)c1)C(=O)O [(L) Thyroxine] (20 µM),1.27
5,O=C(NCC(O)CO)c1c(I)c(C(=O)NCC(O)CO)c(I)c(N(CCO)C(=O)CO)c1I (centres undefined) [Ioversol] (20 µM),1.11
6,CCCCC[C@H](O)/C=C/[C@H]1[C@H](O)CC(=O)[C@@H]1CCCCCCC(=O)O [Alprostadil] (20 µM),0.957
7,CC(C)(CO)[C@@H](O)C(=O)NCCCC(=O)O [Hopantenate calcium] (20 µM),1.02
8,Cc1nnc(NS(=O)(=O)c2ccc(N)cc2)s1 [Sulfamethizole] (20 µM),0.928
9,OC[C@H](O)C(O)[C@@H](O)CO [L-Arabinitol] (50 µM),0.956
10,CN/C(=N\CCSCc1nc[nH]c1C)NC#N [Cimetidine] (20 µM),0.981
11,CCN(CC)C(=O)/C(C#N)=C/c1cc(O)c(O)c([N+](=O)[O-])c1 [Entacapone] (20 µM),0.961
12,OC(CNCC(O)C1CCc2cc(F)ccc2O1)C1CCc2cc(F)ccc2O1 (centres undefined) [Nebivolol hydrochloride] (20 µM),0.94
13,CCN(CC)CC(=O)Nc1c(C)cccc1C [Lidocaine hydrochloride] (20 µM),1.01
14,C[C@H](NCc1ccc(OCc2cccc(F)c2)cc1)C(N)=O [Safinamide] (20 µM),1.03
15,CN(C)CCc1c[nH]c2ccc(Cn3cncn3)cc12 [Rizatriptan benzoate] (20 µM),1
16,"C[C@H]1C[C@@H]2[C@H]([C@@H](O)C[C@@]3(C)[C@H]2CC[C@]3(O)C(=O)CO)[C@@]2(C)C=CC(=O)C=C12 [Methylprednisolone, 6-alpha] (20 µM)",1.03
17,CC1COc2ccccc2N1C(=O)C(Cl)Cl (centres undefined) (20 µM),1.02
18,C=C1c2cccc(O)c2C(O)=C2C(=O)[C@]3(O)C(O)=C(C(N)=O)C(=O)[C@@H](N(C)C)[C@@H]3[C@@H](O)[C@H]12 [Methacycline hydrochloride] (20 µM),0.0282 (active)
19,CCN1CCCC(OC(=O)C(c2ccccc2)c2ccccc2)C1 (centres undefined) [Piperidolate hydrochloride] (20 µM),1.07
